Source: PubChem BioAssay AID1578 (Sanford-Burnham Center for Chemical Genomics, 2009)
Screen size: about 290,000 compounds; about 3,000 (1%) were called active. What follows is part of a selection rich in actives, with near analogues and random picks from the rest. Values without a mark were called inactive. Rule as the data show it: active = inhibition mostly above about 36% (no sharp cut-off); inactive = mostly below about 34%.

Assay: NOD1 signaling inhibitors, primary screen, cell-based, luminescence, uHTS (AID 1578);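 also: HEK-293T reporter cells stimulated with the NOD1 agonist gamma-tri-DAP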
Conditions: NOD1-driven NF-kB luciferase reporter cells, at 4 µM, active compounds read high

SMILES	inhibition
CN(Cc1ccccc1)c1nc(N)c([N+](=O)[O-])c(Nc2cccc(F)c2)n1	-10.7%
COC(=O)c1c(-c2ccccc2)csc1NC1=NS(=O)(=O)c2ccccc21	82.4% (active)
Cc1ccc(N2CCN(C(=O)c3cccs3)CC2)cc1C	1.8%
CCn1cc(C(=O)NCCCOC)c(=O)c2cc(S(=O)(=O)N(C)C3CCCCC3)ccc21	-10.9%
COc1cc(SC)ccc1C(=O)Nc1ccc(Cl)cn1	16.3%
Cc1ccc(-c2nc(CSCC(=O)NC3CCN(Cc4ccccc4)CC3)c(C)o2)cc1	16%
CCOC(=O)c1c(CN2CCOCC2)n(-c2ccccc2)c2cc(Br)c(OC)cc12	30.8%
CC(=O)N/C(N)=N/c1nc2cc(C)ccc2o1	-10.1%
O=c1ccc(Cc2ccc(Cl)cc2)n[nH]1	-29.8%
COc1ccc(-c2cc(C(=O)N3CCN(S(=O)(=O)c4ccccc4)CC3)[nH]n2)cc1	4.3%
O=S(=O)(c1cccs1)N1CCN(Cc2nc3ccccc3s2)CC1	-23.6%
COc1ccc(NC(=O)c2cc(S(=O)(=O)N(Cc3ccccc3)c3ccccc3)ccc2Cl)cn1	10.8%
COc1ccc(CCN2C(=NC(=O)C(C)C)SC3CS(=O)(=O)CC32)cc1OC (centres undefined)	-10.6%
COC(=O)c1cccc(NC(=O)C2COc3ccccc3O2)c1 (centres undefined)	-42.9%
CCN1CCSc2ccc(C(=O)Nc3ccc(NC(C)=O)cc3)cc21	4%
CCOC(=O)c1c(NC(=O)N/N=C/c2ccc(O)c(OC)c2)sc(C(C)=O)c1C	53.1% (active)
S=C(NCc1ccc(Cl)cc1)NN1CCOCC1	-24.6%
CN(C(=O)CCN1C(=O)C(C)(C)Nc2ccccc21)c1ccccc1	0.1%
COc1ccc(C2c3c(-c4ccccc4O)n[nH]c3C(=O)N2Cc2ccco2)cc1 (centres undefined)	-5.9%
CCN(CC)S(=O)(=O)c1cc(NC(=O)Cn2ncc(Cl)c(Cl)c2=O)ccc1C	62.3% (active)
Cc1cc(Cl)ccc1C(=O)C1CCCN(C(=O)c2cscn2)C1 (centres undefined)	-13.1%
COc1cc(OC)cc(C(=O)OC/C(O)=C(\C#N)c2nc3ccccc3[nH]2)c1	-0.4%
O=C(C#Cc1cccc([N+](=O)[O-])c1)c1ccccc1	55.8%
N#CC(C#N)=C1C=CC=CN1/C(=C\c1ccco1)C(=O)c1ccc(Br)cc1	-10.9%
